# Screens as filed in PubChem BioAssay.
# Most compounds without a hit are left out; they make up all but 11% or so of the library.
# Tau fibril FP – qHTS for Inhibitors of Tau Fibril Formation, Fluorescence Polarization | K18 P301L tau heparin fibrillization, Alexa594 FP, 6 h | Microtubule-associated protein tau (Homo sapiens), P10636 | actives 0.39% (n = 280,000) | Potency, µM (highest dose often 57.7 µM), hits mostly inhibitors; note: nearly all actives have a fitted effect of over 55% in size
# Target sequence (P10636 561-689 P618L limits assumed): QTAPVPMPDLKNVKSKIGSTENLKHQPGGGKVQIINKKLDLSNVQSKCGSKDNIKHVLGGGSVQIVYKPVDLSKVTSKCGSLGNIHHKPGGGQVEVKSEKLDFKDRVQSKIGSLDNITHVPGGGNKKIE
#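 Human tau K18 […] P301L fragment, 15 uM unlabeled plus 0.24 uM Alexa 594-labeled tau (final), with compound and 20 uM heparin in 100 mM sodium acetate pH 7; 6 hr at 37 C, then Alexa 594 FP read.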
# G9a inh – qHTS Assay for Inhibitors of Histone Lysine Methyltransferase G9a. Histone-lysine N-methyltransferase EHMT2 (Homo sapiens), Q96KQ7. G9a H3K9 monomethylation, AlphaScreen, 2 h. Potency, µM (top dose mostly 102 µM), most hits filed as inhibitors. actives 8.8% (n = 350,000). AID 504332, 2011; note: nearly all actives have a fitted effect of over 75% in size
# Target sequence (Q96KQ7 913-1193 limits assumed): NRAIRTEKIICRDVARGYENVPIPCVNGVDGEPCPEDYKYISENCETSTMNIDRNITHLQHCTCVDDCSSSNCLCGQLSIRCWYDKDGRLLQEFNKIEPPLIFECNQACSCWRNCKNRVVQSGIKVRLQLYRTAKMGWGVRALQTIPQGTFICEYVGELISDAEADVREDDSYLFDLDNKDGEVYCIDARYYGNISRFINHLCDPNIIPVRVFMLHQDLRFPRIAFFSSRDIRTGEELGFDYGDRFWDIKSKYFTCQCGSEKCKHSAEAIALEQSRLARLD
#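 Signal arises when biotinylated H3K9 peptide, once monomethylated, bridges streptavidin donor and antibody-captured acceptor beads. Enzyme at 20 nM was preincubated 15 min with test compounds; peptide 500 nM and SAM 20 uM then reacted for 2 h.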
# Tau ThT inhib – qHTS for Inhibitors of Tau Fibril Formation, Thioflavin T Binding; actives 2.1% (n = 270,000); recombinant tau K18 P301L, heparin-induced fibrillization, ThT fluorescence; AID 1460, 2008; Potency, µM (titrated, usually from 57.4 µM), usual class: inhibitors; Microtubule-associated protein tau (Homo sapiens), P10636; note: nearly all actives have a fitted effect of over 55% in size
#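 Heparin-induced fibrillization of the P301L-mutant K18 repeat-domain fragment of human tau was followed by ThT binding in quantitative high-throughput format.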
# Sfp inh – qHTS Assay for Inhibitors of Bacillus subtilis Sfp phosphopantetheinyl transferase (PPTase); 4'-phosphopantetheinyl transferase ffp (Bacillus subtilis), Q9F4F7; Biochemical Sfp PPTase activity, qHTS; Potency, µM, actives largely listed as inhibitors; actives 3.5% (n = 310,000); AID 1490, 2009;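 note: the enzyme is Sfp with the accession as filed and its product quenches rhodamine fluorescence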
#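 Step 1, compound plus 15 nM Sfp-PPTase, 15 min, room temperature. Step 2, add rhodamine-CoA (5 uM) and BHQ-2-YbbR (12.5 uM). Step 3, read 525/598 nm fluorescence at 0 and 30 min.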
# Tau fluor cs – Counterscreen qHTS for Inhibitors of Tau Fibril Formation, Fluorescence Polarization. actives 0.93% (n = 280,000). Potency, µM (doses to about 57.7 µM). tau K18 P301L Alexa594 fluorescence, heparin fibrillization; note: nearly all actives have a fitted effect of over 55% in size
#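 Human tau K18 P301L (15 uM unlabeled, 0.24 uM Alexa 594-labeled) in 100 mM sodium acetate pH 7 with 20 uM heparin, 6 hr at 37 C. ThT 30 uM added, 1 hr ambient; Alexa 594 FP and total fluorescence read at 555/632 nm.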
# Coupling enz – qHTS Assay for Inhibitors of Fructose-1,6-bisphosphate Aldolase from Giardia Lamblia: Coupling assay counterscreen; coupling enzyme system counterscreen, AmpLite Red fluorescence; activity change, negative = inhibition, % at 58.2 µM, hits read low; actives 0.67% (n = 290,000); AID 2472, 2010; in the data active = activity change below about -30%
#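 Counterscreen lacking aldolase: glyceraldehyde-3-phosphate coupling-enzyme reagent preincubated 10 min at RT with compound (at 57.5 uM final), then substrate/coupling system with AmpLite Red added; fluorescence read at 525/598 nm after 20 min RT.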
# A number is an active result; . = inactive; ? = inconclusive; / = no result given; [ ] = dose if it differs, or a comment. Unless noted, calls come from the whole dose curve; as a rule, active = well fitted curve in the direction sought with a large enough effect; inconclusive = small, poorly fitted or top-dose-only effect, or another doubt; inactive = no such curve, though single readings can be large; an effect the other way counts as inactive or inconclusive.
SMILES,Tau fibril FP,G9a inh,Tau ThT inhib,Sfp inh,Tau fluor cs,Coupling enz
COc1ccc(C(=O)NNC(=S)NC(=O)c2cccnc2)cc1,.,12.6µM,.,.,.,.
S=C(Nc1ccccc1)N1CCC(C2CCN(C(=S)Nc3ccccc3)CC2)CC1,.,/,.,.,.,.
Cc1ccc2[nH]cc(/C=C/c3cc[n+](C)cc3)c2c1,/,45µM,/,.,/,.
COc1ccc(N2CCN(CC(=O)NC(=O)NCc3ccco3)CC2)cc1,.,32µM,.,.,.,.
Brc1cc2c(cc1CSc1ncccn1)OCO2,/,.,/,.,/,.
COc1cccc(C(=O)NCCS(=O)(=O)NC2CCCC2)c1,/,31.6µM,/,/,/,/
CCOC(=O)C1CCCN(Cc2cn3c(-c4ccc(Br)cc4)nnc3s2)C1 (centres undefined),.,.,.,/,.,/
COc1ccc(CCNC(=O)c2ccc3c(c2)NC(=O)C(CSCc2cc(C)ccc2C)N3)cc1OC (centres undefined),/,1.78µM,/,44.7µM,/,.
O=C(Nc1nc(-c2ccncc2)cs1)c1ccco1,.,35µM,?,.,.,.
CCCCNC(=O)c1cccc(C(=O)NCCCC)c1,.,.[12.7 µM],.,.,.,.
Cc1cccc(N2CCN(C(=O)c3cnn(-c4ccccc4Cl)c3C3CCN(C(=O)OC(C)(C)C)CC3)CC2C)c1 (centres undefined),.,?,?,/,.,/
CN1CCN(C(=S)NC(=O)c2ccc(Cl)cc2)CC1,.,28µM,?,35µM,.,.
CCn1nc(C(=O)OCC(=O)N2CC(=O)Nc3ccccc32)c2ccccc2c1=O,.,.,.,.,.,.
CC1=CN2C(=N)/C(=C/c3ccco3)C(=O)N=C2S1,.,.,?,.,.,.
O=C(O)COc1ccc(/C=N/NC(=O)c2cccc3ccccc23)cc1,/,.[2.33 µM],/,.,/,.
O=C(O)c1ccccc1NC(=O)C1C2C=CC(C2)C1C(=O)O (centres undefined),/,?,/,20µM,/,.
CCOc1ccccc1OCCC(=O)OCC(=O)Nc1c(C)nn(-c2ccccc2)c1C,/,56µM,/,/,/,/
Cc1cc(=O)n2nc(N(C)CC(=O)NCc3cccc(Br)c3)sc2n1,.,.,.,/,.,/
O=C(NCc1ccco1)/C(=C\c1ccco1)NC(=O)c1ccc(Br)o1,.,.[12.7 µM],.,89.1µM,.,.
COc1ccccc1CN(Cc1c(Cl)cccc1Cl)S(=O)(=O)c1ccc(Br)cc1,.,.,.,/,.,/
COc1cccc([C@@H]2Oc3ccc(OC)cc3C(=O)[C@H]2OC(=O)NS(=O)(=O)c2ccc(C)cc2)c1,.,/,.,?,.,.
O=C(NC(=S)Nc1ccc(CN2CCOCC2)cc1)c1ccc2c(c1)OCCO2,.,44.7µM,/,?,?,.
COc1cc(/C=C2\C(C)=C(C#N)c3nc(N)c(C#N)c(C)c32)ccc1OCC(=O)O,?,25µM,14µM,?,?,.
CC(=O)Nc1ccc2c(c1)nc1n2CCN(C2CCCCC2)C1,.,10µM,?,.,.,.
CCC(Sc1nc2nccnc2c(=O)n1Cc1ccccc1Cl)C(=O)NC1CCCCC1 (centres undefined),?,.,.,/,.,/
SMILES,Tau fibril FP,G9a inh,Tau ThT inhib,Sfp inh,Tau fluor cs,Coupling enz
COc1ccccc1NC(=O)c1ccc(N)cc1,.,?,.,.,.,.
C=CCn1c(-c2cccnc2)n[nH]c1=S,.,44.7µM,.,.,.,.
Cc1ccc(C2CC(C(F)F)n3ncc(C(=O)Nc4cnn(Cc5ccccc5C)c4)c3N2)cc1 (centres undefined),.,44.7µM,.,.,.,.
CC(=O)Nc1cccc(NC(=O)c2cc(-c3cccnc3)nc3ccc(Br)cc23)c1,?,.[0.501 µM],.,.,?,/
COC(=O)c1ccc(NC(=O)CN2CCN(CC#N)CC2)cc1,/,10µM,/,?,/,.
Oc1ccc2ccccc2c1CN1CCOCC1,.,0.355µM,?,.,?,.
O=C(O)CN1C(=O)/C(=C\c2cccc(OC(=O)c3ccco3)c2)SC1=S,/,.,/,.,/,.
CCOCCc1nnc(NC(=O)C(=O)c2cc(C)n(-c3ccc(C)cc3C)c2C)s1,.,.,.,/,.,/
CN(C)c1ccc(/C=C2\N=C(C(C)(C)C)OC2=O)cc1,/,44.7µM,/,.,/,.
Nc1ccccc1C(=O)Nc1cccc(C(=O)O)c1,.,.[12.7 µM],.,.,.,.
COc1ccc(C(=O)c2ccc(O)cc2)c(O)c1O,?,/,?,28.2µM,?,.
COc1cc(N/N=C/c2ccc(N(C)C)cc2)ncn1,.,.,?,.,?,.
CC1(C)CC(=O)C2=C(C1)NC1=C(C(=O)c3ccccc31)C2c1ccc(O)cc1 (centres undefined),.,25µM,18µM,.,?,.
C=CCNC(=S)NNc1nc2sc3c(c2c(=O)[nH]1)CC(C)(C)OC3,/,/,/,7.1µM,/,.
CCOc1cc(CNS(=O)(=O)c2ccc3c(c2)CC(=O)N3C)cc(OCC)c1OCC,.,.,.,.,.,.
Cc1cc(N)ccc1N1CCCC1,13µM,?,7.1µM,14µM,?,.
COc1cc(S(=O)(=O)N(Cc2ccccc2)CC2CCCO2)ccc1-n1cnnn1 (centres undefined),.,.,.,.,.,.
CCOc1ccccc1CN(CCc1ccc2c(c1)OCO2)Cc1ccccn1,.,5µM,.,?,.,.
CCC(C)NC(=O)c1cc(-c2cccs2)nc2ccccc12 (centres undefined),/,.,/,.,/,.
COc1cccc(NC(=O)c2sc3nc(N4CCOCC4)c4c(c3c2N)CC(C)(C)OC4)c1,.,.,.,/,.,/
O=c1cnc2cnc(N3CCOCC3)nc2n1C[C@H]1CCCO1,/,.[12.7 µM],/,.,/,.
Cc1c(Cl)cccc1NC(=O)CSc1nc(=O)n(CCN2CCOCC2)c2c1CCC2,.,.,.,/,.,/
